For 38 molecules, growth results are on record in PubChem BioAssay (NCI).

For this test, the system named is MDA-MB-468 breast. Kind of test: NCI-60 one-dose screen, 48 h (100 = growth as untreated, 0 = no growth, -100 = all killed). The conditions noted are these: 10 µM unless noted.

This is part of a sample that, as a whole, favours compounds with a hit. Of some 83,000 tested, about 20% had one in any assay.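 Testing used 96-well plates and a 48-hour single-concentration exposure. Example: -40 means 40% of the starting cells died.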 Values without a mark were called inactive. Active and inactive are the calls of the source. The calls were made as follows: active = growth percent below 10; inactive = the rest.

Turning to `CCCCCn1sc(=O)n(Cc2ccc(CNC(=O)OCc3ccc4cccc(O)c4n3)cc2)c1=O`, the growth was -48.1% (active).

In the case of `CCCCOC(OCCCC)c1ccccc1`, the growth was 104%. As for `Cn1cc(-c2csc(-c3cn(C(=O)OC(C)(C)C)c4ccccc34)n2)c2ccnc(Cl)c21`, the growth was 44.8%.

`COc1ccc(-c2nsc3c2NC(=O)CC3c2ccc3c(c2)OCO3)cc1` (stereo not drawn): the growth was 10.3%.

In the case of `COC(=O)[C@@H](Cc1c[nH]c2ccccc12)NC(=O)CCCCOc1cc(O)c2c(=O)cc(-c3ccccc3)oc2c1`, the growth was 71.3%.

For `Cc1ccc2c(c1)/C(=N\N=C/c1cn(C(C)C)c3ccccc13)C(=O)N2`, the growth is 7.43% (active). The value for `CC(=O)Nc1ccc(Cl)cc1Cl` was 90.1%. In the case of `C[C@@H](CO)[C@@H]1CC[C@]2(C(=O)N3CCN(C)CC3)CC[C@]3(C)[C@H](CC[C@@H]4[C@@]5(C)CC[C@H](O)C(C)(C)[C@@H]5CC[C@]43C)[C@@H]12`, the growth was 61%. The same measure for `NC(=O)[C@@H]1CC2CCC1C2` (stereo partly drawn): 99.4%; for `CCCCCN1C=C/C(=C\C(=O)N(C)c2ccc(Oc3ccccc3)cc2)c2ccccc21`: 22.3%; for `CNCCCC12CCC(c3ccccc31)c1ccccc12`: 29.4%.

Regarding `Cc1cc(O)ccc1O`, the growth is 107%.

In the case of `O=C(c1nnc(Nc2ccccc2Br)o1)c1c[nH]c2ccccc12`, the growth is 103%.

For the molecule `C=C1C(=O)O[C@H]2[C@H]1CC/C(COC(=O)NCc1c[nH]c3ccc(Cl)cc13)=C\CC[C@@]1(C)O[C@@H]21`, the growth was -70.9% (active). The value for `O=S(=O)(O)c1ccc(F)cc1` was 122%; that for `C=C1C(=O)O[C@H]2[C@H]1CC/C(CNC(=O)c1c[nH]c3ccc(F)cc13)=C\CC[C@@]1(C)O[C@@H]21` was -55.8% (active); that for `O=C(COCc1c(-c2ccccc2)no[n+]1[O-])Nc1ccc(C(=O)/C=C/c2ccc3c(c2)OCO3)cc1` was 98.7%. Turning to `O=C(O)c1ccc(-n2cc(/C=N/Nc3ccc(F)cc3)c(-c3cccc(C(F)(F)F)c3)n2)cc1`, the growth was 90.8%. The same measure for `COc1ccc(-c2nc3ccccc3n3cccc23)cc1`: 112%. The same measure for `Cn1cc(-c2nc(N)nnc2-c2c[nH]c3ccc(Br)cc23)c2cc(Br)ccc21`: 6.33% (active); for `COc1cc2ncnc(NC3CCC(O)CC3)c2cc1OC` (stereo not drawn): 96.7%.

With `COc1cc2cc(Oc3cccc(NC(=O)Nc4cc(C(F)(F)F)cc(C(F)(F)F)c4)c3)c(C)nc2cc1OC`, the growth is -8.12% (active). The value for `CCCCC/C(=C\c1ccccc1)C1OC(C)C(C)O1` (stereo not drawn) was 98.8%; that for `CCC(CC)n1c(=O)c(SC2=NC3C(NN2)N(CC)C(=O)N3CC)c(C(=O)O)c2ccccc21` (stereo not drawn) was 23%; that for `COC(OC)c1ccccc1` was 107%.

`Oc1ccccc1-c1nnc(SCc2ccc(O)c3ncccc23)n1-c1ccccc1`: the growth was 0.833% (active). The same measure for `Cn1cc(-c2nc(-c3c[nH]c4ncccc34)cs2)c2cc(F)ccc21`: -22.6% (active). Regarding `CSc1ccc(C(=NNS(=O)(=O)c2ccc(C)cc2)c2ccc(Cl)cc2)cc1`, the growth is 112%.

In the case of `C[C@H]1[C@H](C)CC[C@]2(C(=O)OCCOCCOCC[P+](c3ccccc3)(c3ccccc3)c3ccccc3)CC[C@]3(C)C(=CC[C@@H]4[C@@]5(C)CC[C@H](OC(=O)C(Cl)Cl)C(C)(C)[C@@H]5CC[C@]43C)[C@H]12`, the growth is -21.5% (active). The same measure for `O=C(N/N=C\c1cc(Br)ccc1O)c1ccncc1`: 24%. The same measure for `COC(=O)C1CC(=O)N(C(=O)Nc2ccc(Cl)cc2Cl)C1` (stereo not drawn): 97.8%; for `COc1cc(C2CC(c3ccc(C)cc3)=NN2C=O)ccc1OCCN(C)C` (stereo not drawn): 93.1%. Take `COc1cc(OC)c(C2C(Cl)C(=O)N2Nc2ncnc3ccccc23)cc1OC` (stereo not drawn): the growth was 92.5%. `C#C[C@]1(O)CC[C@H]2[C@@H]3CC=C4c5sc(N=C(N)N)nc5CC[C@]4(C)[C@H]3CC[C@@]21C`: the growth is -31.7% (active). The value for `COc1ccccc1/C=C(/C(=O)c1ccccc1)c1ccccc1` was 101%; that for `COc1ccc(CCNC2=CC(=O)CCC2)cc1OC` was 109%; that for `ClCc1cccc(CSc2ncnc3c2ncn3Cc2cccc(CCl)c2)c1` was -89.3% (active). Consider `CCN(CC)CC(O)CNc1ccnc2cc(Cl)c(Cl)cc12` (stereo not drawn), for which the growth was 83.5%.
